This is part of a sample that, as a whole, favours compounds with a hit. Of some 83,000 tested, about 20% had one in any assay.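 In brief: 96-well plates, 48 h treatment, single concentration, percent growth endpoint.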
Legend:
Assay in all cases: NCI-60 one-dose screen, 48 h (100 = growth as untreated, 0 = no growth, -100 = all killed); active = growth percent below 10; inactive = the rest
NCI-H226 lung = details: 10 µM unless noted
HOP-62 NSCLC = details: 10 µM unless noted
NCI-H460 lung = details: 10 µM unless noted
HOP-92 NSCLC = details: 10 µM unless noted
NCI-H522 lung = details: 10 µM unless noted
A549/ATCC NSCLC = details: 10 µM unless noted
786-0 renal = details: 10 µM unless noted
COLO 205 colon = details: 10 µM
DU-145 prostate = details: 10 µM unless noted
K-562 leukemia = details: 10 µM unless noted
MALME-3M melanoma = details: 10 µM unless noted
MDA-MB-231 breast = details: 10 µM unless noted
RXF 393 renal = details: 10 µM unless noted
SF-268 CNS = details: 10 µM unless noted
SF-295 CNS = details: 10 µM unless noted
SF-539 CNS = details: 10 µM unless noted
UACC-257 melanoma = details: 10 µM unless noted
M14 melanoma = details: 10 µM unless noted
HT29 colon = details: 10 µM unless noted
SNB-75 CNS = details: 10 µM unless noted
SNB-19 CNS = details: 10 µM unless noted
PC-3 prostate = details: 10 µM unless noted
UACC-62 melanoma = details: 10 µM unless noted
LOX IMVI melanoma = details: 10 µM unless noted
SK-MEL-28 melanoma = details: 10 µM unless noted
SK-MEL-2 melanoma = details: 10 µM unless noted
SN12C renal = details: 10 µM unless noted
UO-31 renal = details: 10 µM unless noted
TK-10 renal = details: 10 µM unless noted
ACHN renal = details: 10 µM unless noted
CAKI-1 renal = details: 10 µM unless noted
A498 renal = details: 10 µM unless noted
HL-60(TB) leukemia = details: 10 µM unless noted
MOLT-4 leukemia = details: 10 µM
SR leukemia = details: 10 µM
OVCAR-8 ovarian = details: 10 µM unless noted
OVCAR-5 ovarian = details: 10 µM unless noted
OVCAR-4 ovarian = details: 10 µM unless noted
SK-OV-3 ovarian = details: 10 µM unless noted
IGROV1 ovarian = details: 10 µM
OVCAR-3 ovarian = details: 10 µM unless noted
HS 578T breast = details: 10 µM unless noted
NCI/ADR-RES ovarian = details: 10 µM unless noted
T-47D breast = details: 10 µM unless noted
BT-549 breast = details: 10 µM
SW-620 colon = details: 10 µM unless noted
MCF7 breast = details: 10 µM unless noted
HCT-116 colon = details: 10 µM unless noted
HCC-2998 colon = details: 10 µM unless noted
KM12 colon = details: 10 µM unless noted

Measured: growth

CNC(=O)O/N=C(/C)c1ccc(Cl)cc1
inactive: NCI-H226 lung 92.1% | HOP-62 NSCLC 99.4% | NCI-H460 lung 113% | HOP-92 NSCLC 86.4% | NCI-H522 lung 96.5% | A549/ATCC NSCLC 99.3% | 786-0 renal 90.7% | COLO 205 colon 107% | DU-145 prostate 114% | K-562 leukemia 92.9% | MALME-3M melanoma 101% | MDA-MB-231 breast 120% | RXF 393 renal 110% | SF-268 CNS 110% | SF-295 CNS 101% | SF-539 CNS 125% | UACC-257 melanoma 104% | M14 melanoma 98.7% | HT29 colon 99.1% | SNB-75 CNS 87.4% | SNB-19 CNS 112% | PC-3 prostate 91.8% | UACC-62 melanoma 114% | LOX IMVI melanoma 106% | SK-MEL-28 melanoma 105% | SK-MEL-2 melanoma 97.2% | SN12C renal 105% | UO-31 renal 83.8% | TK-10 renal 91.6% | ACHN renal 129% | CAKI-1 renal 98.2% | A498 renal 92.2% | HL-60(TB) leukemia 92.1% | MOLT-4 leukemia 93.9% | SR leukemia 90% | OVCAR-8 ovarian 102% | OVCAR-5 ovarian 111% | OVCAR-4 ovarian 97.3% | SK-OV-3 ovarian 96.8% | IGROV1 ovarian 101% | OVCAR-3 ovarian 114% | HS 578T breast 137% | NCI/ADR-RES ovarian 109% | T-47D breast 91.8% | BT-549 breast 91.1% | SW-620 colon 117% | MCF7 breast 96.6% | HCT-116 colon 99.9% | HCC-2998 colon 105% | KM12 colon 114%

NC(=O)CN1C(=O)C(Cc2ccccc2)N=C(c2cccc(O)c2)c2ccccc21 (stereo not drawn)
inactive: UACC-62 melanoma 97.8% [30 µM] | TK-10 renal 102% [30 µM] | MCF7 breast 96.4% [30 µM]

— PubChem BioAssay (NCI)
